Assay results from PubChem BioAssay (EPA / NIEHS).
Inconclusive results are not listed. Active and inactive are the calls of the source. How the source made its calls: active means hit-call score of the fitted dose curve at least 0.9, where 1 is the maximum; inconclusive means response in the unintended direction; inactive means score below 0.9.

What follows are molecules tested on glucuronosyltransferase (UGT1A1), UGT1A1 (gene 54658) (assay: CLD_UGT1A1_24hr: CellzDirect (CLD) Gene Expression Assay for glucuronosyltransferase (UGT1A1) at 24 hours (AID 2283696)).
Method: CLD_24hr is a cell-based, multiplexed-readout assay that uses hepatocyte, a human liver primary cell, with measurements taken at 24 hours after chemical dosing in a 96-well plate.CLD_UGT1A1_24hr is one of 16 assay component(s) measured or calculated from the CLD_24hr assay. It is designed to make measurements of mRNA induction, a form of inducible reporter, as detected with chemiluminescence signals by Quantitative Nuclease Protection Assay (qNPA) technology.Data from the assay component CLD_UGT1A1_24hr was analyzed at the endpoint, CLD_UGT1A1_24hr, in the positive analysis fitting direction relative to DMSO as the negative control and baseline of activity. Using a type of inducible reporter, gain-of-signal activity can be used to understand changes in the reporter gene as they relate to the gene UGT1A1. Furthermore, this assay endpoint can be referred to as a primary readout. To generalize the intended target to other relatable targets, this assay endpoint is annotated to the transferase intended target family, where subfamily is glucuronosyltransferase.
Human hepatocyte cultures were treated daily for two consecutive days with fresh dosing solutions containing appropriate concentrations of the 320 ToxCast chemicals (chemical identities were blinded to CellzDirect and other ToxCast collaborators), vehicle control (0.2% DMSO), and positive control inducers as summarized in Table 1. Due to the large number of treatment groups and chemicals examined, the ToxCast chemicals were divided into two groups (spanning two independent cultures of hepatocytes from separate donor preparations (Hu778: ToxCast plates 1 and 2; Hu776: ToxCast plates 3 and 4). Each preparation of human hepatocyte cultures was treated with respective vehicle control, medium only control, set of six positive controls/reference chemicals for the five hepatic receptor pathways, and a subset of eight of the ToxCast chemicals (indoxacarb, pyrithiobac-sodium, norflurazon, cyhalofop-butyl, methomyl, thiram, acetochlor, and propiconazole). These replicate data, coupled with internal replicates designed within the blinded ToxCast chemical library, provided additional data to evaluate interindividual differences between hepatocyte preparations and their potential impact on chemical profiles.Cell morphology and integrity were evaluated using phase-contrast microscopy as an indicator of hepatocyte cell health (Tyson & Green, 1987). Cultures for each treatment group (i.e., media, vehicle [0.2% DMSO], positive control inducers [multiple concentrations], and the ToxCast chemicals [multiple concentrations]) were observed and cell morphology was assessed relative to vehicle control cultures at each harvest time point (0, 6, 24, or 48 h). […] Images were evaluated at the conclusion of the study to assess changes in cell integrity and account for the effects of chemical exposure on uncharacteristic changes in concentration-dependent gene expression profiles. The results from these determinations of apparent cytotoxicity were annotated (yes/no) alongside the corresponding qNPA data for reference.At the conclusion of each treatment period, hepatocyte cultures (96-well) were washed with 1 volume of HBSS, lysed by addition of 25 ul ArrayPlate lysis buffer (HTG, Tucson, AZ), and 70 ul/well of Denaturation Oil, denatured by incubation at 95C for 10 min, and frozen at approximately -70C until analysis by nuclease protection assay (qNPA) (Roberts et al., 2007). For qNPA analysis, cell lysates were thawed at 50C for approximately 30 min, qNPA probes were added, and samples were incubated at 95C for 10 min to begin the detection process by denaturing the target RNA, dissociating the duplexes and secondary structure hybridization. At the conclusion of the hybridization period, S1 nuclease reagent was added to each sample to digest all nonprotected nucleotides at 50C for 60-90 min. […]

Row | SMILES | outcome | AC50
1 | CCCCC(CC)COC(=O)c1ccccc1C(=O)OCC(CC)CCCC (stereo not given) | inactive | –
2 | COc1cnc(OC)n2nc(NS(=O)(=O)c3c(OCC(F)F)cccc3C(F)(F)F)nc12 | inactive | –
3 | CCCC1COC(Cn2cncn2)(c2ccc(Cl)cc2Cl)O1 (stereo not given) | inactive | –
4 | COP(=S)(OC)Oc1nc(Cl)c(Cl)cc1Cl | inactive | –
5 | CC1=C(C(=O)Nc2ccccc2)SCCO1 | inactive | –
6 | CC(C)Oc1cc(-n2nc(C(C)(C)C)oc2=O)c(Cl)cc1Cl | inactive | –
7 | CC(Oc1ccc(Cl)cc1Cl)C(=O)O (stereo not given) | inactive | –
8 | CC(C)(C)c1ccc(CSc2cnn(C(C)(C)C)c(=O)c2Cl)cc1 | inactive | –
9 | CS/C(C)=N/OC(=O)N(C)SN(C)C(=O)O/N=C(\C)SC | inactive | –
10 | CNC(=O)ON=CC(C)(C)SC | inactive | –
11 | O=C(O)COc1nc(Cl)c(Cl)cc1Cl | inactive | –
12 | CCCCOC(=O)c1ccccc1C(=O)OCCCC | inactive | –
13 | C#CCOS(=O)OC1CCCCC1Oc1ccc(C(C)(C)C)cc1 (stereo not given) | inactive | –
14 | OC(c1ccc(Cl)cc1)(c1cncnc1)c1ccccc1Cl (stereo not given) | inactive | –
15 | CCOc1cc(Oc2ccc(C(F)(F)F)cc2Cl)ccc1[N+](=O)[O-] | inactive | –
16 | CCOC(=O)C(Cl)Cc1cc(-n2nc(C)n(C(F)F)c2=O)c(F)cc1Cl (stereo not given) | inactive | –
17 | COc1nc(NC(C)C)nc(NC(C)C)n1 | inactive | –
18 | Cc1cc(Cl)ccc1OCC(=O)O | inactive | –
19 | COC(=O)C=C(C)OP(=O)(OC)OC | inactive | –
20 | CCCCNC(=O)OCC#CI | inactive | –

Row | SMILES | outcome | AC50
21 | CCON=C(CC)C1=C(O)CC(c2c(C)cc(C)cc2C)CC1=O (stereo not given) | inactive | –
22 | CCCCNC(=O)n1c(NC(=O)OC)nc2ccccc21 | inactive | –
23 | Oc1ccccc1-c1ccccc1 | inactive | –
24 | C=CCC1=C(C)[C@@H](OC(=O)[C@@H]2[C@@H](C=C(C)C)C2(C)C)CC1=O | – | 20 µM (active)
25 | CC1COC(Cn2cncn2)(c2ccc(Oc3ccc(Cl)cc3)cc2Cl)O1 (stereo not given) | inactive | –
26 | COC(=O)c1ccccc1C(=O)OC | inactive | –
27 | CCNc1nc(Cl)nc(NCC)n1 | inactive | –
28 | COC(=O)C(C)Oc1ccc(Oc2ccc(Cl)cc2Cl)cc1 (stereo not given) | inactive | –
29 | CCOP(=S)(OCC)SCn1c(=O)oc2cc(Cl)ccc21 | inactive | –
30 | CCNc1nc(Cl)nc(NC(C)C)n1 | – | 6.52 µM (active)
31 | O=C(Nc1ccccc1)Nc1ccnc(Cl)c1 | inactive | –
32 | Fc1ccc(Oc2ccnc3cc(Cl)cc(Cl)c23)cc1 | inactive | –
33 | Cc1c(F)c(F)c(COC(=O)C2C(/C=C(\Cl)C(F)(F)F)C2(C)C)c(F)c1F (stereo not given) | inactive | –
34 | CCCN(CCC)c1c([N+](=O)[O-])cc(S(N)(=O)=O)cc1[N+](=O)[O-] | inactive | –
35 | COc1nc(C)nc(NC(=O)NS(=O)(=O)c2ccccc2Cl)n1 | inactive | –
36 | COc1nc(C)nc(NC(=O)NS(=O)(=O)c2ccccc2CCC(F)(F)F)n1 | inactive | –
37 | Cc1ccc(-c2c(Cl)nc(C#N)n2S(=O)(=O)N(C)C)cc1 | inactive | –
38 | COC(=O)N(OC)c1ccccc1COc1ccn(-c2ccc(Cl)cc2)n1 | inactive | –
39 | CC(C)C1(C)N=C(c2nc3ccccc3cc2C(=O)O)NC1=O (stereo not given) | inactive | –
40 | C=CC1(C)OC(=O)N(c2cc(Cl)cc(Cl)c2)C1=O (stereo not given) | inactive | –
